Experimental data as given in PubChem BioAssay AID463188 (University of Pittsburgh Molecular Library Screening Center, 2010).
The whole screen tested about 1,300 compounds, of which about 360 (28%) were called active.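 How the source made its calls: active means average inhibition of at least 50%, with Z-scores no higher than 3 in both the phospho-tyrosine peptide and fluorescence counterscreens; inactive means the rest.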 A selection follows.

Columns and labels:
[1] = Nef-activated Hck kinase blockers, duplicate retest – biochemical, Z-Lyte FRET, 384-well, p-Tyr peptide counterscreen, confirmation (AID 463188); settings: Recombinant Hck-YEEI:Nef, Z-Lyte FRET kinase assay; measured here: p-Tyr peptide counterscreen; at 10 µM
[2] = biological target: Tyrosine-protein kinase HCK (Homo sapiens) (UniProt P08631); assay: as above; settings: Recombinant Hck-YEEI:Nef, Z-Lyte FRET kinase assay; at 10 µM; stronger effect = higher value
Tyrosine-protein kinase HCK (Homo sapiens), sequence (P08631 whole entry, looked up): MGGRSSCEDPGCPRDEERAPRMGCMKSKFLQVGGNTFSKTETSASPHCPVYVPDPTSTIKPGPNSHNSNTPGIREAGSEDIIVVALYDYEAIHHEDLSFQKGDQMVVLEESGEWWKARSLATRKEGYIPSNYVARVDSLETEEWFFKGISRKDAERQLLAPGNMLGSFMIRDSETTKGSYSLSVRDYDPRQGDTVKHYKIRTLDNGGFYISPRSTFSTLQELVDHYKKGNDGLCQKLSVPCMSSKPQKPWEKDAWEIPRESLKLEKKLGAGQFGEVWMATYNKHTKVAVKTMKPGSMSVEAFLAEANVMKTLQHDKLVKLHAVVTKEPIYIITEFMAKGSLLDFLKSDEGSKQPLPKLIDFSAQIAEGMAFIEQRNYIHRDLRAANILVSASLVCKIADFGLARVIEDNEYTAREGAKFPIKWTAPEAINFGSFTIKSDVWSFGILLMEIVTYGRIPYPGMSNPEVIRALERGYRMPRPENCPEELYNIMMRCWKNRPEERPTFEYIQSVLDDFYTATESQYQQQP

SMILES	z-score [1]	inhibition [2]	inhibition [1]
CCn1c(=N)c(C(=O)NCCCOC)cc2c(=O)n3cccc(C)c3nc21			192
Cc1ccc(-c2cc(C(=O)NCc3cn(C)nc3C)c3cc(Br)ccc3n2)cc1	-0.98	46.1% (inactive)	
CC(=O)Oc1ccc2c(C)c(CC(C)O)c(=O)oc2c1 (configuration not stated)			122
CN(CC(=O)Nc1cccc(F)c1)CC(=O)Nc1cccc([N+](=O)[O-])c1	-0.0694	62.1% (active)	
COc1cccc(C(=O)c2cc3ccc(O)cc3oc2=O)c1			51.8
CN(C)S(=O)(=O)c1cccc(-c2nn(-c3ccccc3)cc2/C=C2\SC(=S)N(CC(=O)O)C2=O)c1	-1.38	38.1% (inactive)	
Cc1ccc(S(=O)(=O)c2c(N)n(C)c3nc4ccccc4nc23)cc1	15.1	51.3% (inactive)	
Cc1ncc(CC(=O)n2cc(C(=O)c3cc(Cl)ccc3O)cn2)s1	-1.16	75% (active)	
O=C(CSc1cccc2cccnc12)N/N=C/c1cccnc1	-0.0644	36.9% (inactive)	
O=C(NNC(=O)c1csc(-c2cccnc2)n1)Nc1ccc(Cl)cc1	-0.478	11.4% (inactive)	
CCCCN(CCCC)CC(O)Cn1c2ccccc2c(=O)c2ccccc21 (configuration not stated)			80.9
COc1cccc(CNC(=O)CCC2CCCN(Cc3ccc(OC(F)F)cc3)C2)c1 (configuration not stated)	0.273	13.3% (inactive)	
CCn1c(=O)c2cc(C(=O)Nc3cccc(C(C)=O)c3)sc2c2ccccc21	0.522	30.2% (inactive)	
O=C1Oc2ccccc2C(=O)/C1=C/c1ccccc1O	-0.0667	30.1% (inactive)	
O=[N+]([O-])c1cc(Cl)cc(/C=N/NC(=S)Nc2cc(S(=O)(=O)N3CCOCC3)ccc2Cl)c1O	-0.299	63.6% (active)	
CCOc1ccccc1C1C(C(=O)OC)=CN(C)C=C1C(=O)OC			41.6
O=C(Cc1ccccc1)Nc1cccc(C(=O)N/N=C/c2ccco2)c1	-0.994	30% (inactive)	
Cc1cccc(-[n+]2c(-c3cccc(Br)c3)[nH]c3nc4ccccc4nc32)c1	-0.694	13.5% (inactive)	
Cc1ccc(-n2c(=O)c(C#N)cc3c(=O)n4ccccc4nc32)cc1C			15.8
COC(=O)c1ccc(OCC(O)CN(CCO)CC(O)Cn2ccc3ccccc32)cc1 (configuration not stated)	3.64	-1.67% (inactive)	
Cc1cc(/C=N/Nc2ccc([N+](=O)[O-])cn2)c(C)n1-c1cccc(C(=O)O)c1	0.131	38.5% (inactive)	
O=C(O)CCn1cc(/C=C/C(=O)c2ccc(Cl)cc2)c(-c2cccc(Br)c2)n1	-0.131	24.8% (inactive)	
COC(=O)Cc1cc(=O)oc2c(C)c(O)ccc12			94.6
O=C(NCc1ccccc1)C1CCCN(c2nc3ccsc3c(=O)s2)C1 (configuration not stated)	2.05	18.7% (inactive)	
CCOc1ccc(-c2nc(N)ncc2-c2ccccc2OC)c(O)c1	-1.74	63.2% (active)	

SMILES	z-score [1]	inhibition [2]	inhibition [1]
CN(C(=O)COC(=O)c1cc(-c2ccco2)nc2ccccc12)C1CCS(=O)(=O)C1 (configuration not stated)	0.38	49.5% (inactive)	
CC(C)(C)OC(=O)NCCCCCC(=O)N/N=C/c1coc2ccccc2c1=O	-0.798	80.9% (active)	
Cc1cc(C)c2nc(-c3cccnc3)cc(C(=O)Nc3ccc(S(=O)(=O)Nc4onc(C)c4C)cc3)c2c1	-1.22	40.5% (inactive)	
COC(=O)C1=CN(Cc2ccc(OC)c(OC)c2)C=C(C(=O)OC)C1c1cccs1			22.9
COc1ccc(N=Cc2c(O)[nH]c3ccccc23)cc1OC	2.53	67.3% (active)	
Cc1ccc(/C=C/C(=O)Nc2ccc([N+](=O)[O-])c(NC(=O)/C=C/c3ccc(C)o3)c2)o1	-2.13	51.4% (active)	
O=C(Nc1ccc(S(=O)(=O)Nc2nccs2)cc1)c1cc(-c2ccncc2)nc2ccccc12	-0.658	65.3% (active)	
Cc1ccc(SC(CC(=O)c2ccc(C(C)(C)C)cc2)C(=O)O)cc1 (configuration not stated)	-0.516	20.8% (inactive)	
O=[N+]([O-])c1cccc(Nc2c3ccccc3nc3ccccc23)c1	0.872	9.19% (inactive)	
COc1ccc(C(=O)n2nc(-c3ccc(Cl)cc3)nc2N)cc1OC	3.28	2.06% (inactive)	
COC/C=C/C1=CC2=CC(=O)C(C)(OC(=O)CCC(=O)OC)C(=O)C2=CO1 (configuration not stated)	-0.884	43.8% (inactive)	
CC(C)n1cnc2c(Nc3cccc(Cl)c3)nc(N(CCO)CCCO)nc21	-1.42	92.6% (active)	
CCN(CC)c1ccc2cc(C(=O)O)c(=O)oc2c1			180
Cc1cccn2c(=O)c3cc(C#N)c(=O)n(CCCN4CCOCC4)c3nc12			248
Oc1c(Cl)cc(Cl)c(Cl)c1Cc1c(O)c(Cl)cc(Cl)c1Cl	-1.64	12.2% (inactive)	
Cc1cc(OC(=O)c2ccccc2Cl)ccc1N1C(=O)CCC1=O	0.0636	11.5% (inactive)	
N#Cc1c(-c2cccs2)nc(SCC(=O)c2ccc(Br)cc2)[nH]c1=O	-2.14	54.2% (active)	
COCCCn1c(-c2cccs2)nc2nc3ccccc3nc21			61.4
c1ccc(CSc2nnc(-c3ccco3)c(-c3ccco3)n2)cc1	0.442	26.4% (inactive)	
O=C(Nc1ccncc1)c1cc(-c2ccccn2)nc2ccc(Br)cc12	0.0526	76.4% (active)	
Clc1ccc2c(c1)C1=C(C(c3ccncc3)O2)C(c2ccc(Br)cc2)n2ncnc2N1 (configuration not stated)	1.34	92.8% (active)	
C=C(C)COc1ccc(-c2nc(N)ncc2-c2ccccc2OC)c(O)c1	-0.555	55.8% (active)	
CCCn1c(=NC(C)=O)c(C(=O)OCC)cc2c(=O)n3ccccc3nc21	85.9	33.1% (inactive)	
OC(c1nnc(-c2ccccc2)o1)c1cccs1 (configuration not stated)	-1.39	19.9% (inactive)	
